Data from PubChem BioAssay (Tox21).
Records with an inconclusive call do not appear. Entries that show only a call come without a potency. The source made the active and inactive calls. Calls come from the whole dose curve; as a rule, active = well fitted cell-killing curve with a large enough effect in the repeat runs; inconclusive = weak or mixed curves, or effect the other way; inactive = no such curve, though single readings can be large or run the other way.

Experiment: qHTS assay to identify small molecule agonists of the vitamin D receptor (VDR) signaling pathway - cell viability counter screen (AID 743224); note: nearly all actives have a fitted effect of over 50% in size
Settings: VDR-bla HEK293T viability, CellTiter-Glo luminescence, 16 h; series mostly up to 62.6 µM
Text: U.S. Tox21 Program National Center for Advancing Translational Sciences [NCATS] NIH Chemical Genomics Center [NCGC] U.S. Environmental Protection Agency [EPA] National Institutes of Environmental Health Sciences [NIEHS] National Toxicology Program [NTP] U.S. Food and Drug Administration [FDA] Tox21 Assay Overview: The vitamin D receptor (VDR), a member of nuclear hormone receptor superfamily, plays a critical role in calcium homeostasis and bone metabolism. It is also involved in cell differentiation and growth, and thrombogenicity. […] The cytotoxicity of the Tox21 compound library against the VDR-bla cell line was tested in parallel by measuring the cell viability using CellTiter-Glo assay (Promega, Madison, WI) in the same wells.
Tox21 Assay Protocol Summary: VDR-bla cells were dispensed at 2,000 cells/6 uL/well into black wall/clear-bottom 1536-well plates using a Multidrop Combi (Thermo Fisher Scientific, Waltham, MA) dispenser. After the assay plates were incubated at a 37C and 5% CO2 for 4 h, 23 nL of compounds dissolved in DMSO, positive controls or DMSO only was transferred to the assay plate by a Pintool station (Kalypsys, San Diego, CA). The plates were incubated at 37C and 5% CO2 for 16 h. After 1 uL of LiveBLAzerTM B/G FRET substrate was added using a Bioraptr Flying Reagent Dispenser (FRD) workstation (Beckman Coulter, Indianapolis, IN, USA), the plates were incubated at room temperature for 2 h, and fluorescence intensity was measured by an Envision plate reader (PerkinElmer, Shelton, CT). For cell viability readout that measures cytotoxicity, 3 ul/well of CellTiter-Glo reagent was added into the assay plates using a FRD. After 30 min incubation at room temperature, the luminescence intensity in the plates was measured using a ViewLux (PerkinElmer) plate reader.

Row | SMILES | Potency
1 | COC(=O)[C@@H]1[C@H]2C[C@H]3c4[nH]c5ccccc5c4CCN3C[C@@H]2CC[C@@H]1O | inactive
2 | CC(CN)CC(C)(C)CCN (stereo not given) | inactive
3 | O=C(OCc1ccccc1)C(=O)OCc1ccccc1 | inactive
4 | CN(C)C(=O)CNC(=O)Cc1ccccc1 | inactive
5 | Cc1ccc2ccc(Cl)cc2n1 | inactive
6 | CCCN1C[C@H](CSC)C[C@@H]2c3cccc4[nH]cc(c34)C[C@H]21 | inactive
7 | Cc1ccc(S(=O)(=O)O)c(C)c1 | inactive
8 | O=C1CC(c2ccc(Cl)cc2)CC(=O)N1 | inactive
9 | CCCC(=O)C(C)=O | inactive
10 | Cc1cccc(C)c1OCC(C)N (stereo not given) | inactive
11 | CCC(CC)CO | inactive
12 | CC[C@H](C)C(=O)O[C@H]1C[C@H](O)C=C2C=C[C@H](C)[C@H](CC[C@@H](O)C[C@@H](O)CC(=O)O)[C@H]21 | inactive
13 | O=C(CCN1CCN(CCO)CC1)N1c2ccccc2Sc2ccc(C(F)(F)F)cc21 | inactive
14 | N[C@@H](COP(=O)(O)O)C(=O)O | inactive
15 | CCCC/C=C/C=C\C=O | inactive
16 | Cc1cc(NC(=O)C2=C(O)c3ccccc3S(=O)(=O)N2C)no1 | inactive
17 | CCCCC(CC)COCCO (stereo not given) | inactive
18 | O=C(O)C(=O)Cc1ccccc1 | inactive
19 | C[C@@H]1O[C@@H](O[C@@H]2[C@@H](O)[C@H](OCCc3ccc(O)c(O)c3)O[C@H](CO[C@@H]3O[C@H](CO)[C@@H](O)[C@H](O)[C@H]3O)[C@H]2OC(=O)/C=C/c2ccc(O)c(O)c2)[C@H](O)[C@H](O)[C@H]1O | inactive
20 | C=Cc1ccccn1 | inactive

Row | SMILES | Potency
21 | COc1ccc2nc(SCc3ncc(C)c(OC)c3C)[nH]c2c1 | inactive
22 | CC(C)NCC(O)COc1ccc(COCCOC(C)C)cc1 (stereo not given) | inactive
23 | CC(C)CC(=O)O | inactive
24 | CC(C(=O)O)c1ccc2c(c1)CC(=O)c1ccccc1S2 (stereo not given) | inactive
25 | Nc1ccc2cc(S(=O)(=O)O)cc(O)c2c1 | inactive
26 | O=P(O)(O)OP(=O)(O)O | inactive
27 | COc1cc(NS(=O)(=O)c2ccc(N)cc2)nc(OC)n1 | inactive
28 | N[C@@H](CCC(=O)Nc1ccc([N+](=O)[O-])cc1)C(=O)O | inactive
29 | BrCc1cccc(Oc2ccccc2)c1 | inactive
30 | C[Si](C)(C)C | inactive
31 | CC(=O)/C=C/C1C(C)=CCC(C)C1(C)C (stereo not given) | inactive
32 | Cc1cccc(C)c1NC(=O)c1ccccc1C(=O)O | inactive
33 | CCOC(=O)/C=C/c1ccccc1 | inactive
34 | CCOc1cc(NC(C)=O)ccc1C(=O)OC | inactive
35 | CCCOC(OCCC)OCCC | inactive
36 | c1ccc2nccnc2c1 | inactive
37 | O=C(Nc1ccc(Cl)c(Cl)c1)C1CC1 | inactive
38 | OCCC(F)(F)C(F)(F)C(F)(F)C(F)(F)C(F)(F)C(F)(F)C(F)(F)C(F)(F)F | inactive
39 | Cc1ccccc1N=O | inactive
40 | C[C@H](N)[C@H](O)c1cccc(O)c1 | inactive
